These results are taken from PubChem BioAssay AID1508600 (Functional Genomics Laboratory (NCATS/FGL), 2020).

The whole screen tested about 53,000 sequences, of which about 3,700 (7%) were called active. This is one part of a sample in which actives are shown more often than they occur. Values without a mark were called inactive.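 How the source made its calls: active means gene knockdowns whose robust z-score for IL-1 alpha signal is at least 2 or at most -2, so actives lie on both sides; inactive means the rest.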

This experiment can be described thus: Components of the Cytosolic LPS Sensing Pathway: Gene Identification via Genome-wide siRNA Screen.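 Further: robust z of the log signal after scaling to non-targeting control siRNA wells of the plate.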 As to conditions: RAW264.7 macrophages, IL-1a HTRF, actives lie on both sides, screened at 100 nM (by protocol), cells primed 5 h with Pam3CSK4 first. The gist of the method:
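Read-out: IL-1a HTRF on supernatant, divided by plate negative-control median ×100, log-transformed and converted to robust z-score. Cells were RAW264.7 given 100 nM siRNA, Pam3CSK4-primed 5 hours, then LipidA-transfected 24 hour.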
(In general: TR-FRET usually uses a lanthanide donor and a delayed reading to cut background.)
Turning to GGAUCUAAGGAAGUUUCUGTT against Gfpt2, the z-score was 0.594.

With GGAUUCAGAAGCAGCAACATT against Nr1h2, the z-score was -2.29 (active).

In the case of GGAAUCGGUACUCUUCCACTT against Tcerg1l, the z-score was 0.26.

With GGAACACAAAGGUAAGAAATT against Raf1, the z-score is 0.0798.

In the case of CCGACGAUUCCUGAAGCUATT against Tada3, the z-score is -0.275.

Consider GGAGCUUAGAGGAACGAAUTT against Cyp2j9, for which the z-score is 1.4.

With GCAUCAGUAGAAACCCACATT against Tmigd3, the z-score was 0.872.

As for UCAACUGCUUAGAGCAUGUTT against Tmem259, the z-score was 0.653.

As for GGUCUUUGAAUGGAACAAUTT against Aldh7a1, the z-score is -1.04.

Regarding GGAGAACUCCAGGUUGGCATT against Eaf1, the z-score is -2.03 (active).

Take GGCCCAAACCUUAAAGUCCTT against Smyd4: the z-score is -0.194.

Turning to GCACAUUGUCUAGUAGUAATT against Zfp280d, the z-score was -0.622.

On to GGCUGAGGAGUGGUACUUUTT against Src, for which the z-score is -1.13.

Turning to GGAUGAGGAAAACUUCCAGTT against Mup5, the z-score was 2.61 (active).

As for GGAAAGAGUCAUGGAAAUATT against Supt16, the z-score is 0.55.

Consider GGGUCCCUAAGCAUGUUCCTT against Slfn10-ps, for which the z-score was 0.618.

As to GGCAUCUUUCACAGUUUUGTT against Hspa12b, the z-score is 2.13 (active).

Turning to GGAGGUACCACAAAAGGCATT against Kif2c, the z-score was 0.0217.

For GCUAUUAAGUUUACCCUAGTT against A730089K16Rik, the z-score was -1.31.

Consider CCGCUUUUGUCAAGUUUUCTT against Asap1, for which the z-score is 2.65 (active).

GGCAGAAUACUAUAUAUAGTT against Tmx2: the z-score is 0.879.

Take GGCCUAAGGCUGUGAAUGUTT against D2hgdh: the z-score was -2.59 (active).

On to GGGAAGGACUGUAAGAAAATT against Dipk1a, for which the z-score is -0.252.

As for GGAGGUGUUCAUUGAAGUCTT against Nudcd2, the z-score is -0.356.

On to GCGGCUAAUUCGUUCUUUCTT against Atp8a1, for which the z-score is 0.708.

For GACAUACCAGCCGUAUAACTT against Erh, the z-score is -2.39 (active).

GGUAUGUCUAAGAAAACCATT against Pi4ka: the z-score was 0.173.

On to GGCUAACUUUAGUGAGGUATT against 3110070M22Rik, for which the z-score is 0.233.

In the case of GCAGGUCUAAAACUCUCAUTT against Sfmbt1, the z-score was 2.38 (active).

Regarding GCCAACCUGAAACCAUCUATT against Ptprg, the z-score was 0.0567.

For the sequence GCAAAUUCUCGGUGUCAAATT against Ezh2, the z-score was -1.04.

Consider GGAUACGAAAACGACUGCATT against Pdpr, for which the z-score is 2.05 (active).

As to GGAUCUGACAGCUCAUUUUTT against Casp7, the z-score is 1.01.

Turning to CGAUGCUGUUCUUCAAUGUTT against Krt222, the z-score was 1.23.

With GCCAUUAUGACAGAACGCATT against Adra1d, the z-score was -0.606.

On to GGUGAUUUUCGAUAUACACTT against Dclre1b, for which the z-score was 0.257.

As for GGAGGAGUAUGAAGAGCUGTT against Poc5, the z-score is -0.0911.

On to GCUAACUUAGAUAUCCAGGTT against Abtb2, for which the z-score is 0.125.

In the case of GCCUUAAAAGACCUGACGUTT against Abca8b, the z-score was 2.12 (active).

For the sequence GGACUGGUUCAUCCUUGUGTT against G6pc, the z-score is 0.922.

Regarding GCUUCACAUGAAGCAACCUTT against Fam149b, the z-score is -0.102.

On to UUGUUCAAGAGCUAGAGAUTT against Atg2a, for which the z-score was 0.811.

For GUGGGAAUUCUGAAAAAUATT against Vmn1r231, the z-score is 0.301.

For the sequence GCCUUUCAACUCACCAGCCTT against Zfp574, the z-score is 0.617.

Regarding GGAUUUGUCAUCCACUUCUTT against Sez6, the z-score is -1.79.

In the case of GGAAAUCGAGGUUACAAGUTT against Isy1, the z-score is -2.64 (active).

On to GGCCCACAGGAACAUCCUATT against Zbtb8b, for which the z-score is -0.134.

Consider GCAAGUCGAGGUAGAUUGCTT against Rap1a, for which the z-score is 0.515.

Consider CCGACUUCGUACAAUGACCTT against Slc1a6, for which the z-score was 1.45.

GGCAGUUCAUGUUUAAAGATT against Fgfr1op2: the z-score was -0.381.

GGUCCUAAAGCCUUUUCUATT against Mrpl10: the z-score was 0.199.

Regarding GCCUAUCAGAAGCUGUUAATT against Eif2ak2, the z-score was 3.59 (active).

As to GGGAGAGUGUUUGUUCAUUTT against Dusp1, the z-score was -0.082.

Take GGCCACAAACAGAAUUAUCTT against Mrpl2: the z-score was -0.219.

In the case of GGCACAUGAUCCUUAAUUUTT against Pfkfb3, the z-score is 0.0397.

As for GGCGACAAGCAACUUAUAATT against Mgat4c, the z-score is 3.25 (active).

GGAAUUUCUUCAGGACACUTT against Procr: the z-score is 0.278.

As for CCAGAAUGUCACUGCCAGUTT against Zfy1, the z-score was 1.34.

With GCAAUAGAAAAGUCCGUGGTT against Rbsn, the z-score was -1.12.

GCCCUAGUGUCUGAAAAAATT against Sfrp5: the z-score is 0.864.

For CCCAAGGUCCAGUUUGAUGTT against Mettl17, the z-score is -2.42 (active).

Regarding GGCACGAUUUGCUUAUUUUTT against Usf2, the z-score is 0.0682.

Regarding CCAUUUGAUGACAGUAAUATT against Olfr178, the z-score is 1.03.

In the case of GGCUGGUACUCCAUUUUAGTT against Neil2, the z-score was 0.0451.

GGGCCAGAGUCAGAAAAGGTT against Ebp: the z-score is 1.98.

Turning to GGACACCUGAAGUUAGUUUTT against Ndufaf1, the z-score is 0.622.

Turning to GUUACAGCUGCCUUUGUUUTT against Olfr893, the z-score was -2.49 (active).

GUUGGCAUAUUUUAUGGCATT against Olfr1033: the z-score is 1.28.

GGAUACCAUUGUGGUCGCATT against Hck: the z-score is -0.406.

In the case of GGUGGACUCAUUCUAAUACTT against Nudt1, the z-score is -1.06.

For the sequence CCAAGCUACCAGGGUUUUUTT against Abcb9, the z-score was 2.1 (active).

For the sequence GCCGUCACAAGAACUGAACTT against Apon, the z-score was -0.24.

For GGCCAUAACACAAAUGUAGTT against Prpf4, the z-score is 0.554.

Regarding CCCGGGUCUUUGAUAUCUUTT against Evi5l, the z-score is 2.03 (active).

With GUGAAGAAAGUCAUCAAGATT against Olfr1506, the z-score is -0.182.

In the case of GGCUAUUGUUGGUAGAACUTT against Dek, the z-score is 0.441.

For the sequence GCUCUUAGAGAUUUGUUUGTT against Usp14, the z-score is 0.389.

As for CCGAGGUUGUGAAACGAUGTT against Trp63, the z-score is -1.47.

Turning to GGAGAAGUGGUAGAAACUGTT against Brd8, the z-score is -1.3.

Consider CCUUAUCUCUACCAUCGGUTT against Hyal2, for which the z-score was 0.0745.

As to GGUGUUUGGGCGGUUUGAATT against Snx15, the z-score is -2.25 (active).

Turning to CCACCAUCAUGAGAGAGGATT against Olfr350, the z-score is 0.00462.

In the case of CCCUCCAGUAAAUUUUAAGTT against Sox6, the z-score is 1.7.

As to CCUCUGUUAUGGUAAUUCUTT against Olfr1323, the z-score was -0.371.

On to GCAGAUCACCUUUUGUUUATT against Gdap2, for which the z-score was 0.767.

Take GCAUAUCGCUUUUGUGAGCTT against E2f6: the z-score was 2.31 (active).

With GCCAGGAAUCACAAGAGCUTT against Mtg1, the z-score is 0.571.

As to GGUAAGCUAGGUUGCCCACTT against Gabarapl1, the z-score was 1.91.

As to GGCUAUUAGGUUUGAAAUCTT against Grsf1, the z-score is 0.351.

Turning to CCAUUAAGAUCCGAAGUAUTT against Lrrc58, the z-score is -0.36.

Take GCUUGAUCAACAAGUGGAGTT against Nup62: the z-score is -2.13 (active).

GGAGUACCUGUGGUGCAUUTT against Ahcy: the z-score is 0.213.

With GACCUGAAUAAAGACUGUCTT against Cort, the z-score was 0.697.

Regarding GGAAAGAAGCAGCGGACUUTT against Nme7, the z-score was 2.29 (active).

For the sequence CCAUAUGGUAACCAAACCGTT against Ldb1, the z-score is -0.896.

Regarding GCAUGAAUUCAAAUUGCCATT against Adgrl4, the z-score was -0.981.

For the sequence GCGAUCAAAAAAGUUGCCUTT against Arhgap44, the z-score was -0.387.

For GGAAGACCAGCAGUUAAGATT against Grb10, the z-score was -1.56.

Take CCACAUACUCUAAUGAAGUTT against Casp1: the z-score is 0.176.

Regarding GCACCGUGUGACCAUGAACTT against Akt1, the z-score was 3.96 (active).

As for GGUGUGUUAAUUUCUAGAUTT against Frs2, the z-score is 0.945.

On to GGUGCUUUAUUAGGUAUUCTT against Atp6v1g3, for which the z-score is -1.26.

Regarding GGAAGUAAAGGGAUUUAACTT against Ankrd46, the z-score was 2.19 (active).

CCAUCAAGAUCUCUCAGUATT against A630091E08Rik: the z-score was -1.25.

Turning to GGGCCAAGAUACCAAGAGUTT against Spout1, the z-score was -2.71 (active).

Take GCCAGUGAGUUUAUCAGCCTT against B4galnt3: the z-score was 0.706.

Take GCGCGAUAGAUUUUGUUUATT against Ier5l: the z-score was -0.427.

As to CCAUCAGGGUUACAAGUACTT against 6030458C11Rik, the z-score is -2.46 (active).
